# A selection: hits, their analogues and other compounds. The true share with any hit is near 1.8%.
# sdo1 growth: sdo1-depleted yeast growth rescue; S. cerevisiae sdo1-depleted JHY4D growth rescue, OD600 30 h; stronger effect = higher value; pdr5 snq2 efflux-pump mutant strain; z-score at 10 µM; hit rate 0.21% among 140,000;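 active = z-score above 3 at both the 24 hr and the 30 hr optical density reads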;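 note: z-score against mean and SD of all compound wells on the same plate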
# Phagocytosis inh: inhibitors of macrophage phagocytosis. J774A.1 macrophage IgG-bead phagocytosis, imaging. inhibition, % at 5 µM. hit rate 0.07% among 110,000. AID 1029;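 active = inhibition above the mean of the plate negative controls plus 5 SD, cut at about 13% in these data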;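 note: phagocytic index as fraction of beads internalized from green versus red external bead signal; plate controls were DMSO negative control for no effect and cytochalasin-D positive control for full effect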
# Measles CPE: protection of cells from measles virus; Measles virus-infected cells, CPE protection, absorbance; protection (pct of control), % at 4 µM; hit rate 1.5% among 140,000; AID 841; in the data active = protection mostly above about 24%, no sharp cut-off; inactive = mostly below about 26%
# An asterisk follows results filed as active; x = no result given; [ ] = another dose, or the depositor's remark.
SMILES,sdo1 growth,Phagocytosis inh,Measles CPE
COc1ccc(C2CC(c3ccc4ccccc4c3)=NN2C(=O)CSc2ncccn2)cc1 (configuration not stated),-0.52,-3,10
CCCn1nnnc1NC(=O)COc1ccc(CC)cc1,1.4,-4,6
Cc1ccc(OCC(=O)N(Cc2ccccc2)C2CCS(=O)(=O)C2)c([N+](=O)[O-])n1 (configuration not stated),0.36,-6,37*
Cc1cc(C)nc(SCC(=O)Nc2ncc3c(n2)CC(C)(C)CC3=O)n1,0.38,0,12
COc1ccnc(Oc2ccc(C)cc2)c1C#N,0.86,2,67*
Cc1ccc(-c2nnc3ccc(SCC(=O)Nc4cc(C)on4)nn23)cc1,-0.3,2,8
Cc1cccc2c1CC(C)(C)NC2=C(C#N)C#N,0.89,-3,16
Cc1ccc(NC(=S)N2CCC(c3nc4ccccc4s3)CC2)cc1C,-0.97,x,29*
CC(C(=O)Nc1cc([N+](=O)[O-])ccc1Cl)N1CCN(c2ccc(O)cc2)CC1 (configuration not stated),-0.48,-8,8
Cc1c(C(=O)NC(C)CN2CCCCC2)oc2ccccc12 (configuration not stated),2.6,-1,12
COc1cc(/C=N/NC(=O)Cc2ccccc2)ccc1Oc1ccc([N+](=O)[O-])cc1[N+](=O)[O-],-0.69,0,43*
O=C(CCSc1ccccc1)Nc1ccccc1C(=O)N1CCCC1,0.17,-7,23
CC(=O)NCc1cccc(CNC(C)=O)n1,0.14,-1,10
CCn1c(CSc2nc3ccccc3[nH]2)nc2cc(C(=O)O)ccc21,0.84,-1,9
CN1c2ccccc2C(C)(C)C12CC(c1ccc(S(=O)(=O)N3CCCCC3)cc1)=NO2 (configuration not stated),-0.04,0,63*
COc1ccc(N(CC(=O)Nc2cccc(C(C)=O)c2)S(C)(=O)=O)cc1OC,0.34,-1,92*
CN1c2ccccc2C(O)=C(C(=S)Nc2ccc(F)c(Cl)c2)S1(=O)=O,0.94,-1,41*
O=C(O)CC(=O)Nc1cc(Cl)ccc1O,-0.12,-1,7
COc1ccccc1NC(=O)C1CCCN(c2nc(C)cc(C)n2)C1 (configuration not stated),-0.34,x,33*
CC(C)CCn1c(CN2CCN(Cc3ccccc3)CC2)nc2c1c(=O)[nH]c(=O)n2C,-0.14,-2,41*
CCNC(=O)CCCOc1ccc(Cl)cc1Cl,0.57,-1,9
COc1ccc(NC(=O)C2CCCN2S(=O)(=O)c2ccc(F)cc2)cc1 (configuration not stated),-0.59,0,10
Cc1noc(C)c1CSc1nc2sc3c(c2c(=O)n1C)CCCC3,-1.6,-1,96*
CCN(CC)C(=O)C(=O)N/N=C/c1ccc(C(=O)OC)cc1,0.54,-8,3
CCc1nnc(NC(=O)CN2C(=O)c3ccccc3S2(=O)=O)s1,1.1,1,40*
SMILES,sdo1 growth,Phagocytosis inh,Measles CPE
NNC(=O)[C@@H]1C[C@@H]1c1ccccc1,0.07,-7,7
O=C(OCCN1C(=O)c2cccc3c(N4CCOCC4)ccc(c23)C1=O)c1ccccc1Cl,-0.39,1,3
Clc1ccc(-c2nnc3n2CCCC3)cc1,1.5,x,9
CCCCOC(=O)CCNc1n[nH]c(=O)[nH]c1=O,1.7,0,56*
O=C(CSc1cn(CCNC(=O)c2cccs2)c2ccccc12)NC1CCCC1,-0.22,-1,13
O=C(c1ccc([N+](=O)[O-])cc1)N1CCSC1c1ccccc1 (configuration not stated),1.4,x,24*
Cc1cccc(OCc2nnc(SCC(=O)Nc3ccc(C)c(Cl)c3)o2)c1,-0.23,-3,4
COc1cccc(N2C(=O)CC(N3CCN(C(=O)c4ccco4)CC3)C2=O)c1 (configuration not stated),0.22,1,74*
CC1CCC2C(=O)N(c3ccc(S(=O)(=O)c4ccccc4)cc3)C(=O)C2C1 (configuration not stated),-0.21,-7,14
O=C(NCc1cccnc1)C1CCCCN1S(=O)(=O)c1ccc(F)cc1 (configuration not stated),-0.01,-1,19*
CC(=O)Nc1ccc(/C(C)=N/Nc2nc(Nc3cccc4ccccc34)nc(N3CCOCC3)n2)cc1,-0.06,-1,3
COc1ccc(Cc2nnc(SCC(=O)c3ccccc3)o2)cc1,-0.33,1,7
Cn1cccc1/C=C1\SC(=S)N(NC(=O)c2ccccc2)C1=O,-0.79,-7,27*
CCOc1ccc(C(=O)SC2=NCCS2)cc1,0.31,2,30*
COc1ccc(CNC(=O)Nc2cccc3ccccc23)cc1,0.71,0,19
CN1c2ccccc2C(O)=C(C(=S)Nc2ccccc2)S1(=O)=O,1.3,0,6
CCC1(C)CC(=O)N(c2ccc(C(=O)O)c(O)c2)C1=O (configuration not stated),0.04,0,36*
CCCc1nnc(NC(=O)CCC(=O)N2CCN(CCn3c(C)ccc3C)CC2)s1,0.2,1,31*
Cc1oc(-c2ccc(Cl)cc2)nc1CSCC(=O)NCCCN1CCOCC1,0.11,-2,5
C=C(C)Cn1c(SCC#N)nc2ccccc2c1=O,-0.24,0,3
Cc1c(NC(=S)NC(NC(=O)C(C)(C)C)C(Cl)(Cl)Cl)c(=O)n(-c2ccccc2)n1C (configuration not stated),1.4,x,35
CCOC(=O)c1c(-c2ccccc2Cl)csc1NC(=O)CSc1nc(C)cc(=O)[nH]1,-0.14,x,9
CCOC(=O)C1CCCN(C(=O)CSc2ccccc2)C1 (configuration not stated),-0.14,0,13
CCCCCc1nc2ccccc2c(=O)n1N,-1.6,0,25
CCNC(=O)C1CC(=O)OC12CCCCC2 (configuration not stated),0.83,x,7
SMILES,sdo1 growth,Phagocytosis inh,Measles CPE
O=C(NCc1ccccc1)Nc1cccn(Cc2ccccc2F)c1=O,-0.86,-10,18
COc1ccc(-c2nc3ccc(N4CCCC4)cc3c(=O)[nH]2)cc1OC,-0.81,-2,14
CCN(CC)C(=O)C1CCCN(c2ccc([N+](=O)[O-])cc2/C=N/NC(=O)c2cccc([N+](=O)[O-])c2)C1 (configuration not stated),1.3,x,5
Cc1ccc2nc(C(O)C(O)c3nc4ccc(C)cc4[nH]3)[nH]c2c1 (configuration not stated),-0.6,-2,6
CC(C)CNC(=O)c1coc(=O)c(Br)c1,0.58,-2,10
CCC(O)(CC)C(=O)NN(C(=O)Nc1csc2c1CCCC2)c1ccccc1,-0.36,-1,3
CC1CCCCN1CCNC(=O)c1cnn2ccccc12 (configuration not stated),-0.13,0,6
C/C(=N\NC(=O)Cc1cccc2ccccc12)c1ccncc1,-0.84,-2,26
C=CCn1c(SCC(=O)N2CCc3ccccc3C2)nc2ccccc2c1=O,-1.9,x,23
CCN(CC)S(=O)(=O)c1ccc(NC(=O)COc2c(OC)cccc2OC)cc1,0.77,-1,14
O=C(NC(=S)Nc1ccc(S(=O)(=O)Nc2nccs2)cc1)c1ccc(F)c(F)c1,1.1,-4,30*
O=C1CC(N2CCSCC2)C(=O)N1CCc1ccccc1 (configuration not stated),0.62,0,7

# Bioassay records from PubChem.
